Bioassay records deposited in PubChem BioAssay by National Center for Advancing Translational Sciences (NCATS).
A selection: hits, their analogues and other compounds. The true share with any hit is near 0.82%.
GPT2 inhibitor – blocks human glutamate pyruvate transaminase 2; Recombinant GPT2, coupled pyruvate oxidase/HRP Amplex Red fluorescence; Potency, µM (doses to about 57.7 µM), inactives show top-dose activity change, negative = inhibition, actives largely listed as inhibitors; 100,000 compounds, 0.25% hits; AID 1671188; further: potency means the concentration at half of the fitted maximal effect; on the % scale 0 is the no-effect control and ±100 the full control effect; nearly all actives have a fitted effect of over 60% in size
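Recombinant GPT2 (10ng/uL) with 250uM a-KG and 2mM L-alanine, 30 min at room temperature, in HEPES pH 7.5 buffer. Pyruvate detected by pyruvate oxidase/HRP/Amplex Red fluorescence after 30 min in the dark; AOA (50uM) as positive control.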
IP6K1 inh – IP6K1 kinase inhibition; Q92551; IP6K1 kinase, ADP-Glo luminescence, 2 h; stronger effect = lower value; activity change, % (series mostly up to about 58 µM); 140,000 compounds, 0.81% hits; AID 1645851; in the data active means activity change below about -25%; further: on the % scale 0 is the no-effect control and ±100 the full control effect
Target sequence (Q92551 whole entry, looked up): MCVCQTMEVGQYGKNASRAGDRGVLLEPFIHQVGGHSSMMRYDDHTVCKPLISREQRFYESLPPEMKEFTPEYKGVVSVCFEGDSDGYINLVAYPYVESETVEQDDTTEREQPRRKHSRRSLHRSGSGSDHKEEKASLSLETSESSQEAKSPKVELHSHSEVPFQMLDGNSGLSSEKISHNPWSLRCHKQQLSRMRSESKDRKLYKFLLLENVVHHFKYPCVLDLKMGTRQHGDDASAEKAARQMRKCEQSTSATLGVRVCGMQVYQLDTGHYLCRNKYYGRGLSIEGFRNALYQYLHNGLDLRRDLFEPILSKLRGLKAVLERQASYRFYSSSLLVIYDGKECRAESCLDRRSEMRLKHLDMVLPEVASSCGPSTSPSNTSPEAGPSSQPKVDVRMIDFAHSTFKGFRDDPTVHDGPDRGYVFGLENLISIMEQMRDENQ
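ADP-Glo luminescence measures ADP made by human IP6K1 during a 2 h RT reaction with ATP/IP6 (mix at 1.3 mM/130 uM); top library doses 57.5 and 19.1 uM final.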
IP6K1 inh cnf – human IP6K1 inhibition, confirmatory; shares compounds with IP6K1 inh; recombinant IP6K1 kinase, ADP-Glo luminescence, 2 h; Potency, µM (titrated, usually from 49 µM), without a hit: at the top dose activity change, negative = inhibition, hits mostly inhibitors; 1,200 compounds, 13% hits; further: potency means the concentration at half of the fitted maximal effect; on the % scale 0 is the no-effect control and ±100 the full control effect; nearly all actives have a fitted effect of over 65% in size
GPT2 conf – confirmation of human GPT2 inhibitors. 95 compounds, 90% hits. GPT2 enzyme, coupled Amplex Red pyruvate fluorescence. shares compounds with GPT2 inhibitor. Potency, µM, hits mostly inhibitors. AID 1671187
* hit, by the source's call; i = inactive; ? = inconclusive; . = no result given; [ ] = another dose, or the depositor's remark. Unless noted, the call rests on the fitted dose curve; in most records, active means well fitted curve in the direction sought with a large enough effect; inconclusive means small, poorly fitted or top-dose-only effect, or another doubt; inactive means no such curve, though single readings can be large; an effect the other way counts as inactive or inconclusive.

SMILES	GPT2 inhibitor	IP6K1 inh	IP6K1 inh cnf	others
CN(C)c1ccc(Nc2nc(N)n(C(=O)c3c(F)cccc3F)n2)cc1	3.2µM*	-51*	10µM*	GPT2 conf=1.2*
CN(C)c1cc(=O)c2ccnc(Nc3ccccn3)c2o1	?	-13	.
COc1ncccc1-c1nc2cc(C(=O)NCc3cccc(Cl)c3)ccc2o1	?	32	.
CCOC(=O)c1ccc(NC(=O)c2nsc3ccccc23)cc1	.	-24	.
c1cn(-c2ccc(-c3nccn3C[C@@H]3CCCO3)cc2)cn1	-27%	-5	.
Cc1ccc(C(=O)Oc2cc(-c3ccc4c(c3)OCO4)cc(=O)c3c(C)oc(C)c23)cc1	.	-54*	?
COc1ccc(C2(C(=O)N3CCC4(CC3)CC(N3CCOCC3)CCO4)CC2)cc1 (configuration not stated)	i	7	.
CNC(=O)c1ccccc1Nc1cc(Nc2ccc(N3CCOCC3)cc2OC)ncc1C(F)(F)F	22µM*	-53*	?
CCc1ccccc1N(CC)C(=O)c1cc2c(s1)-c1ccccc1SC2	.	-26*	-6%
O=S(=O)(O)c1ccc2cc(N=Nc3cc(S(=O)(=O)O)c4cccnc4c3O)ccc2c1	2%	-52*	?
CCCCCNS(=O)(=O)c1ccc(N2CCCCS2(=O)=O)cc1	.	7	.
CN(C)c1cc(=O)c2ccnc(-c3ccc(N4CCOCC4)cc3)c2o1	2%[88.5 µM]	-21	.
COc1ccc(-c2ccccc2)cc1N1C(=O)[C@@H]2C[C@H]1CN2C(=O)CNC(N)=O	-7%[11.5 µM]	24	.
CNC(=O)[C@H]1CN(C(=O)NCc2ccccc2)[C@]2(C)C(=O)N(CC(=O)N(C)C)c3ccccc3[C@H]12	-42%[27.3 µM]	-3	.
CNCC(=O)N[C@H]1CCN2C(=O)c3cc(-c4cc(Cl)ccc4OC)ccc3NC(=O)[C@@H]2C1	i	-16	.
CC1=C[C@@H](CNC(=O)CCCC(=O)O)[C@H](C(C)C)C[C@H]1Cc1nc2ccccc2n1C	4%[88.5 µM]	0	.
Clc1ccc2c(c1)Nc1ccccc1S2	?	15	.	GPT2 conf=3.4*
Cc1ccc(-c2nc(CNC(=O)C(C)CN)[nH]c2-c2ccccn2)cc1 (configuration not stated)	-20%	0	.
CCN(Cc1ccncc1)C(=O)C1(Oc2ccc(C)cc2)CCNCC1	?	1	.
COc1ccc(-c2nc3cc(C(=O)N4CCCCC4)ccc3o2)cn1	-19%[88.5 µM]	18	.
COc1cc(F)ccc1-c1cc(C(=O)NCc2c(C)cc(C)[nH]c2=O)c2c(c1)N(C(C)C)CCO2	?	-27*	-5%
Cc1ccc(NC(=O)c2cnn3c(C(F)F)cc(-c4ccccc4)nc23)c(C)c1	.	-50*	-19%
CC(=O)NC(C)c1nc2ccccc2n1Cc1ccccc1Cl (configuration not stated)	.	-26*	13%
COc1cccc(CNC(=O)c2ccc3nnc(Cc4ccco4)n3c2)c1	3%[88.5 µM]	-33*	?
O=C(NCc1ccccc1Cl)c1ccc2nnc(Cc3ccco3)n2c1	i	-21	.
SMILES	GPT2 inhibitor	IP6K1 inh	IP6K1 inh cnf	others
Cn1nc(C(=O)NCC(=O)N2CCCCCCNC(=O)CC2c2ccccc2)c2ccccc21 (configuration not stated)	?	6	.
O=c1cc(-c2ccc(O)cc2)oc2cc(O)cc(O)c12	i	.	1.5µM*
Cc1cccc(N(C)C(=O)Cn2c(=O)n(-c3cccc(C)c3)c(=O)c3c2cc(C)n3C)c1	-6%	33	.
CC(C)CCNS(=O)(=O)c1ccc(N2CCCCS2(=O)=O)cc1	.	-30*	-16%
CCOc1ccc(C2Cn3nnc(-c4nc(-c5ccc(SC)cc5)no4)c3CO2)cc1 (configuration not stated)	i	-15	.
COc1ccc2nc3n(c2c1)[C@@H](CNS(=O)(=O)c1ccc(F)cc1)COC3	i	-2	.
CCc1ccc(C2c3c(-c4ccccc4)n[nH]c3C(=O)N2c2ccc(C(=O)O)cc2)cc1 (configuration not stated)	.	1	.
CC(C)c1ccc(S(=O)(=O)N2CCC(Oc3ncccc3C(=O)N(C)C)C2)cc1 (configuration not stated)	4%	30	.
COc1ccccc1OC1(C(=O)O)CCN(Cc2cnn(C)c2C)CC1	0%[11.5 µM]	-29*	-3%
O=C(NCc1ccccc1)c1ccc2nnc(Cc3ccco3)n2c1	i	-14	.
COCCOC1CN(C2CCN(C(=O)COc3ccc(F)cc3)CC2)C12CCCCC2 (configuration not stated)	-5%	27	.
CC(=O)N1CCC(C(=O)NC2CCN(c3cc(-c4ccccc4)[nH]n3)CC2)CC1	1%	1	.
Cc1cnc(Nc2ccc(F)cc2Cl)nc1-c1c[nH]c(C(=O)NC(CO)c2cccc(Cl)c2)c1 (configuration not stated)	7.1µM*	-42*	9.2µM*	GPT2 conf=3.4*
COc1ccc(S(=O)(=O)N2C[C@@H](F)C[C@H]2C(=O)N2CCc3ccccc3C2)cc1	i	0	.
COc1ccccc1-c1nnc2ccc(C(=O)NCC3CC3)cn12	i	12	.
Cc1ccc(CS(=O)(=O)c2ncc(Cl)c(C(=O)Nc3nc4ccc(F)cc4s3)n2)cc1	.	-28*	-15%
O=C(NCc1ccnc2[nH]ccc12)c1cccc(Br)c1	4%[88.5 µM]	-10	.
CC(C)c1nncn1C1CCN(S(=O)(=O)c2ccc(F)c(F)c2)CC1	i	-13	.
CS(=O)(=O)N1CCCN(C(=O)c2ccoc2)CCNC(=O)CC1c1ccccc1 (configuration not stated)	3%	-10	.
CC(C)CN(Cc1cccnc1)C1CN(C(=O)CCc2nc3ccccc3s2)C1	i	-5	.
COc1ccc(NC(=O)c2nnn(CC(=O)Nc3cc(C)cc(C)c3)c2N)c(OC)c1	.	-2	.
CCOC(=O)C1CCN(c2c(C(=O)c3ccc(OCC)cc3)cnc3ccc(OC)cc23)CC1	.	-33*	-3%
Cc1cccc(-c2nnc(SCCC(=O)O)o2)c1	.	-37*	?
COc1ccccc1CNC[C@@H]1C=C(C)[C@H](Cc2nc3c(C)cccc3[nH]2)C[C@H]1C(C)C	-9%[88.5 µM]	6	.
C[C@H]1CCCN1C(=O)c1nnc(COc2ccc(C#N)cc2)n1-c1ccccc1	1%[88.5 µM]	-3	.
O=c1c(-c2ccc(O)cc2)coc2cc(O)ccc12	i	.	.
O=[S+]([O-])(Nc1cccnc1)c1ccc2c(c1)OCCN(Cc1cncc(F)c1)C2	-4%[88.5 µM]	-1	.
Cc1nc(-c2ccc(S(=O)(=O)N3CCN(c4cccc(Cl)c4)CC3)cc2)co1	.	1	.
CCCC[C@@]1(C2CCCC2)Cc2cc(OCC(=O)O)c(Cl)c(Cl)c2C1=O	-2%	.	.
COc1ccc2nc(SCC(O)c3cccc(Br)c3)[nH]c2c1 (configuration not stated)	.	-44*	-19%
